# High-throughput results from PubChem.
# Most compounds without a hit are left out; they make up all but 5.1% or so of the library.
# NPSR antag: blocks cAMP signaling of the human neuropeptide S receptor | Q6W5P4 | CHO-NPSR cells, cAMP TR-FRET, antagonist mode | Potency, µM (highest dose often 38.3 µM), for the others: top-dose activity change, negative = inhibition, actives largely listed as inhibitors | hit rate 1% among 220,000 | AID 1461; note: potency is the fitted concentration of half-maximal effect; nearly all actives have a fitted effect of over 50% in size
# Tau fluor counter: counter-screen for tau fibril formation inhibitors; hit rate 0.93% among 280,000; tau K18 P301L Alexa594 fluorescence, heparin fibrillization; Potency, µM (top dose mostly 57.7 µM), for the others: at the top dose activity change, negative = decrease; note: potency is the fitted concentration of half-maximal effect; nearly all actives have a fitted effect of over 55% in size
#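 Human tau K18 P301L (15 uM unlabeled, 0.24 uM Alexa 594-labeled) in 100 mM sodium acetate pH 7 with 20 uM heparin, 6 hr at 37 C. ThT 30 uM added, 1 hr ambient; Alexa 594 FP and total fluorescence read at 555/632 nm.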
# KDM4E inh: blocks human JMJD2E demethylase activity; B2RXH2; JMJD2E catalytic domain, FDH-coupled NADH fluorescence (FDH is formaldehyde dehydrogenase); Potency, µM (series often up to 57.1 µM), for inactives: at the top dose activity change, negative = inhibition, actives largely listed as inhibitors; hit rate 1.6% among 230,000; AID 2147; active = well fitted inhibition curve with a large enough effect, not every such curve was filed as active; inconclusive = small, poorly fitted or top-dose-only effect, or another doubt; inactive = no such curve, though single readings can be large or run the other way;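 note: potency is the fitted concentration of half-maximal effect; 0% = wells with enzyme and -100% = buffer wells without enzyme; nearly all actives have a fitted effect of over 50% in size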
# Target sequence (B2RXH2 1-337 limits assumed): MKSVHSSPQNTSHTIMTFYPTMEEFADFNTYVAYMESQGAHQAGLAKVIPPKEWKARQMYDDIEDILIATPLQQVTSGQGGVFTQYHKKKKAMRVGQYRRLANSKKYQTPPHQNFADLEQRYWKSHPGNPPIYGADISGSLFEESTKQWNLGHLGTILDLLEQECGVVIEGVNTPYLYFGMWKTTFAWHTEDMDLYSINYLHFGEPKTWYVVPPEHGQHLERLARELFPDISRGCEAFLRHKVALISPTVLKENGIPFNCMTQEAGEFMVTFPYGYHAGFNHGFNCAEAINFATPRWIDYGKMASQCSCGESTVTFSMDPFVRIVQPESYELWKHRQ
# PNC assembly inh: perinucleolar compartment assembly inhibition. PC3M PTB-GFP, PNC prevalence imaging, 16 h; hits give low values. activity change (PNC), negative = inhibition, % at 10 µM. hit rate 3.1% among 140,000;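 active = readout at or below -70, meaning at least 70% loss of cells showing the perinucleolar compartment, a nuclear body marking cancer cells; inconclusive = readout between -30 and a set limit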;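 note: plate controls were DMSO wells for no effect and camptothecin positive control wells for full effect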
#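 Read-out is percentage of cells bearing a perinucleolar compartment, from automated 20x imaging of fixed, Hoechst-stained PC3M PTB-GFP cells. Cells were seeded 4 h, then exposed 16 h to compound (23 nl of library stock) in duplicate plates.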
# Tau ThT inhib: tau fibrillization inhibition (ThT binding). hit rate 2.1% among 270,000. Potency, µM (doses to about 57.4 µM), for inactives: top-dose activity, negative = inhibition, usual class: inhibitors. P10636. recombinant tau K18 P301L (four-repeat tau fragment), heparin-induced fibrillization, ThT fluorescence; note: potency is the fitted concentration of half-maximal effect; nearly all actives have a fitted effect of over 55% in size
# Target sequence (P10636 561-689 P618L limits assumed): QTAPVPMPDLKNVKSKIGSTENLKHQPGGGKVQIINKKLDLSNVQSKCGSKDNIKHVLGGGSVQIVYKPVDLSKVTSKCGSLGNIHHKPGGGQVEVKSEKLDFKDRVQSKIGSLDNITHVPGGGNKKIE
#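 Heparin-induced (20 uM) aggregation of recombinant human K18 P301L tau, 15 uM unlabeled with 0.24 uM labeled, pH 7 acetate buffer, 6 hr at 37 C with compound. Fibrils quantified by 30 uM ThT fluorescence after 1 hr ambient incubation.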
# Tau FP inhib: blocks human tau fibril formation measured by polarization. Potency, µM (top dose mostly 57.7 µM), without a hit: at the highest dose activity, negative = inhibition, hits mostly inhibitors. hit rate 0.39% among 280,000. P10636. K18 P301L tau heparin fibrillization, Alexa594 FP, 6 h; note: potency is the fitted concentration of half-maximal effect; nearly all actives have a fitted effect of over 55% in size
#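 Read-out: fluorescence polarization of Alexa 594-labeled tau (0.24 uM), 555 nm excitation, 632 nm emission. Mixtures held 15 uM unlabeled K18 P301L, compound and 20 uM heparin, pH 7 acetate buffer, incubated 6 hr at 37 C.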
# Starred values were filed as active, the others as inactive; ? = inconclusive; · = not tested or not shown; ! = not confirmed by another sample; [ ] = another dose, or the depositor's remark. Unless noted, calls come from the whole dose curve; as a rule, active = well fitted curve in the direction sought with a large enough effect; inconclusive = small, poorly fitted or top-dose-only effect, or another doubt; inactive = no such curve, though single readings can be large; an effect the other way counts as inactive or inconclusive. Unless noted, % is set by controls: 0 for no effect and ±100 for the full control effect.
SMILES,NPSR antag,Tau fluor counter,KDM4E inh,PNC assembly inh,Tau ThT inhib,Tau FP inhib
OC12ONC(c3ccccn3)C1N1CCC2CC1 (stereo unspecified),10.6%,-11.7%,-23.5%,?,12.6µM*,?
NCC#Cc1ccccc1,-4.3%[46.1 µM],-11.6%,-26.3%,·,-5.5%,-0.2%
O=C(NC1C(=O)NNC1c1ccc(Cl)cc1)c1ccc(F)cc1 (stereo unspecified),-13.1%,-21.2%,?,·,?,-21.7%
Cc1ccccc1C(=O)Nc1sc2c(c1C(=O)O)CCC(C(C)(C)C)C2 (stereo unspecified),·,?,·,·,20µM*,-7.9%
CCOC(=O)c1c(C)n(C(C)C)c2ccc(OC(=O)c3ccc(N4C(=O)CCC4=O)cc3)cc12,6.7%,-3.0%,-0.7%,?,6.8%,?
C[C@]12CCC3C(CC[C@]4(O)C[C@@H](O)CC[C@]34C=O)[C@@]1(O)CC[C@@H]2C1=CC(=O)OC1 (stereo partly specified),·,3.5%,3.4%,·,1.1%,8.7%
CCn1c(NN=O)nc2ccccc21,-7.0%,-11.3%,?,·,28.2µM*,-1.6%
N[C@@H](Cn1oc(=O)[nH]c1=O)C(=O)O,12.9%[46.1 µM],-12.2%,20µM*,·,-8.4%,-2.6%
O=C(CNC(=O)c1cccs1)NCC(=O)OCC(=O)c1ccc([N+](=O)[O-])cc1,12.1%,-9.9%,6.5%,·,?,?
COc1ccccc1C(=O)Nc1ccc2nc(SCC(=O)N3CCCc4ccccc43)sc2c1,·,-23.9%,·,·,-9.9%,?
C(=N\NC1=NCCCCC1)/c1c[nH]c2ccccc12,4.3%,-4.6%,-8.2%,·,·,-11.2%
COc1ccc(CNC(=O)/C=C\c2ccc3[nH]cc(CCN(C)C)c3c2)cc1,·,-17.7%,?,·,-12.1%,6.0%
CCc1ccc(-n2c(O)c(/C=N/N3CCCCC3c3cccnc3)c(=O)[nH]c2=O)cc1 (stereo unspecified),-11.0%[46.1 µM],-0.4%,9.2%,-99.5*,0.2%,-9.2%
Cc1ccc(N2C(=O)NC(=O)/C(=C/c3cnc(-c4ccccc4)nc3)C2=O)cc1C,-47.2%,-23.0%,12.6µM*,17.6,15.8µM*,?
COc1cc(/C=C/[N+](=O)[O-])ccc1O,?,-15.4%,-10.7%,-83.7*,?,0.8%
Cc1cc(-c2nc3ccccc3s2)ccc1NC(=O)c1cc(Cl)ccc1Cl,·,-12.3%,·,·,?,-2.5%
CN1CC[C@]2(C)c3cc(O)ccc3N(C)[C@@H]12,·,·,2.24µM*,·,·,·
Cc1ccc(N/N=C/c2c(O)n(-c3ccccc3)c(=O)[nH]c2=O)cc1,-5.1%,?,-22.7%,·,15.8µM*,?
C=CCN1C(=O)NC(=O)/C(=C/c2cc3c4c(c2)CCCN4CCC3)C1=O,-6.1%,-29.0%,20µM*,?,17.8µM*,?
O=C1C=Cc2ccccc2C1=O,-8.7%,?,14.1µM*,?,2.51µM*,4.47µM*
N#CC(C#N)=NNc1ccc(-n2ccc(C(F)(F)F)n2)cc1,2.51µM*,-13.8%,5.5%,·,·,7.7%
CN1C(=O)C(=Cc2ccc(SC3CCCCC3)o2)C(=O)N(C)C1=O,-12.8%,-14.0%,-3.6%,·,?,-9.4%
Cn1nc(-c2ccc(C(=O)Nc3ccc(OC(F)(F)F)cc3)cc2)c2ccccc2c1=O,·,-12.0%,·,·,12.0%,?
Cc1cc(C)n(-c2ccc(NN=C(C#N)C#N)cc2)n1,?,?,-21.7%,·,5.01µM*,7.7%
O=C1NC(=O)N(c2ccccc2F)C(=O)/C1=C/c1ccc(Sc2nc3ccccc3[nH]2)o1,-26.7%,-11.2%,?,-23.6,12.6µM*,-22.1%
SMILES,NPSR antag,Tau fluor counter,KDM4E inh,PNC assembly inh,Tau ThT inhib,Tau FP inhib
COc1cccc(OC)c1C1=NCC(=O)Nc2c1oc1ccc(Br)cc21,10.1%,-6.0%,-5.0%,-119.3*,-12.5%,2.8%
CC/C=C\C/C=C\C/C=C\C/C=C\C/C=C\CCCC(N)=O,·,-9.3%,9.3%,·,-9.0%,-9.3%
Cc1cc(C)cc(N2C(=O)/C(=C\c3ccc(N4CCN(C)CC4)o3)C(=O)NC2=S)c1,-16.5%,-9.4%,-14.6%,·,?,-2.8%
O=C(N=Nc1c(O)n(C2OC(=O)c3ccccc32)c2ccccc12)c1ccco1 (stereo unspecified),10.1%,-2.0%,7.9%,·,?,4.1%
CC(C)[C@H]1C(=O)N2CCC[C@H]2[C@]2(O)O[C@](NC(=O)[C@@H]3C=C4c5cccc6[nH]cc(c56)C[C@H]4N(C)C3)(C(C)C)C(=O)N12,1µM*,?,?,-25.1,?,?
CCCCn1c(NC(=O)c2ccco2)c(C(=O)OCC)c2nc3ccccc3nc21,-26.7%[46.1 µM],-26.0%,?,31.5,12.6µM*,15.8µM*
CCOc1ccc(N2CC(c3nc4ccccc4n3CCC3CCCCC3)CC2=O)cc1 (stereo unspecified),·,-9.6%,·,·,?,-4.2%
COc1ccccc1-n1c(O)c(C=NCc2ccc3c(c2)OCO3)c(=O)[nH]c1=O,-3.5%[46.1 µM],-3.5%,-20.6%,-106.5*,-5.1%,0.6%
O=[N+]([O-])c1ccc(N2CCNCC2)c2ncccc12,2.7%[46.1 µM],-12.6%,0.5%,0.7,?,-2.0%
COc1ccc(Cn2c(O)c(/C=N/NC(=O)c3ccccc3O)c(=O)[nH]c2=O)cc1,2.2%,?,2.1%,56.5,22.4µM*,1.7%
CN1C(=O)C(=Cc2ccc(N3CCOCC3)c([N+](=O)[O-])c2)C(=O)N(C)C1=O,-46.3%,-18.1%,?,·,?,-5.9%
C=CCN1C(=O)/C(=C/c2ccc(N3CCOCC3)o2)C(=O)NC1=S,-14.8%,2.8%,-4.4%,50.4,0.1%,-1.0%
COc1cc(OC)c(OC)cc1CN1CCc2nc(N3CCN(c4ccccc4F)CC3)ncc2C1,·,-3.8%,·,·,?,6.5%
CC1=NN(c2ccccc2)C(=O)C1=C(C)C,5.5%,?,-7.1%,·,11.2µM*,-9.1%
CCOc1ccc(-n2c(O)c(N=Nc3c(C)n(C)n(-c4ccccc4)c3=O)c(=O)[nH]c2=O)cc1,4.6%,-17.9%,7.94µM*,·,?,-6.9%
COc1cc(/C=C2/C(=O)NC(=O)N(c3ccccc3)C2=O)ccc1O,-0.3%,-1.7%,-9.4%,28.2,?,-11.7%
CCC12CN3CCN(CC(C3)C1O)C2 (stereo unspecified),2.9%,2.5%,0.9%,-15.9,-1.1%,-1.5%
CC(=O)OC1CC2C(C)(C)C(O)C=C[C@@]2(C)C2CC[C@]3(C)C(=CC(=O)OC3c3ccoc3)[C@]12C (stereo partly specified),·,-14.1%,-6.1%,·,35.5µM*,?
CC(C)[C@@]1(NC(=O)[C@@H]2C[C@H]3c4cccc5[nH]cc(c45)C[C@@H]3N(C)C2)O[C@]2(O)[C@H]3CCCN3C(=O)CN2C1=O,·,·,-15.4%[25.5 µM],·,·,·
